Measurements published in PubChem BioAssay (NCI).
Compounds without any hit were thinned out: in the full panel of roughly 83,000, 20% have a hit.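 In brief: 96-well plates, 48 h treatment, single concentration, percent growth endpoint.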 Unmarked numbers belong to inactive results. Calls of active or inactive are those of the source.

system: NCI-H460 lung; test: NCI-60 one-dose screen, 48 h (100 = growth as untreated, 0 = no growth, -100 = all killed); settings: 10 µM unless noted
Method: Growth inhibition of the NCI-H460 human Non-Small Cell Lung tumor cell line is measured as a screen for anti-cancer activity. Cells are grown in 96 well plates and exposed to the test compound for 48 hours. Compounds are tested at a single concentration, which is 10^-5 M for most compounds. The reported endpoint is percent growth (GI% or GIPRCNT), where numbers from 0 - 100% represent growth inhibition, and numbers from -100% - 0 represent cell death. For example, a value of 40 represents 60% growth inhibition. A value of 0 means no net growth occurred over the course of the experiment. A value of -40 indicates 40% of cells at the beginning of the experiment died by the end of the experiment. A value of -100 means all cells are dead at the end of the experiment.
NCI-60 Human Tumor Cell Lines Screen was performed using the standard one-dose NCI protocol, which is described in more detail at https://dtp.cancer.gov/discovery_development/nci-60/default.htm.
Compounds with GIPRCNT values below 10 were considered active. Activity score was based on GIPRCNT using the following formula: […]
Score is 0 for GIPRCNT values of 100 or above, 50 for GIPRCNT values of 0, and 100 for GIPRCNT values of -100.

Compound	growth
COc1ccc(-c2nc3cc(C)ccc3n2CC(=O)N=Nc2c(O)[nH]c3ccc(Cl)cc23)cc1	10.6%
COc1c(F)ccc(C(=O)Nc2ccc3nc(NC(=O)C4CCCN(S(=O)(=O)c5ccc(Br)s5)C4)sc3c2)c1F (stereo not given)	86.5%
NS(=O)(=O)c1ccc(-n2cc(-c3cccc(NC(=O)c4ccc(Cl)c(C(F)(F)F)c4)c3)nn2)cc1	18.1%
C=CC[N+](C)(C)CCn1c2ccccc2c2nc3cc(C)c(C)cc3nc21	104%
Cc1ccc(NC(=O)[C@]23CCC(C)(C)CC2C2=CCC4[C@@]5(C)C[C@@H](O)[C@H](O)[C@@](C)(CO)C5CC[C@@]4(C)[C@]2(C)CC3)cc1 (stereo not given in full)	3.15% (active)
O=C(c1ccc(Cl)cc1)c1ccc(OCCCN2CCN(c3ccncc3)CC2)cc1	48.6%
Cn1cc(NC(=O)c2cc(NC(=O)c3ccc(/C=C/c4ccccc4)cc3)cn2C)cc1C(=O)NCCCN1CCOCC1	-51.6% (active)
O=C(CN1C(=O)/C(=C/c2ccccc2F)SC1=S)N1CCOCC1	102%
CSc1ccccc1NC(=O)c1ccc2nnn(/C(C#N)=C/c3ccccn3)c2c1	-44% (active)
C#CCOc1ccc(/C=N/Nc2nc(-c3ccc(F)cc3)cs2)cc1OC	77.4%
O=C(COc1ccc2c(c1)CCCC(=O)N2)NCc1ccccc1	104%
N#Cc1c(-c2cccc(O)c2O)cc(-c2ccc3ccccc3c2)[nH]c1=O	41.7%
COc1cc(OC)c2c3nc4cc(C)c(C)cc4nc3n(CCN(C)C)c2c1	53.7%
Cc1ccc(-c2nc(C#N)c(S(=O)(=O)N3CCN(S(=O)(=O)c4ccc(Cl)cc4)CC3)o2)cc1	99.6%
CC(=O)OC[C@@]1(C)C2CC[C@]3(C)C(CC=C4C5CC(C)(C)CC[C@]5(C(=O)Nc5ccc(Br)cc5)CC[C@]43C)[C@@]2(C)C[C@@H](OC(C)=O)[C@@H]1OC(C)=O (stereo not given in full)	17%
CC12CC[C@@H]3[C@]4(C)COC(c5cn[nH]c5-c5ccc(Cl)cc5)O[C@@H]4CC[C@@]3(C)[C@@H]1CC(C1=CCOC1=O)O2 (stereo not given in full)	29.8%
Cc1cccc(Nc2nc3ccccc3nc2/C=C/c2ccc(F)cc2)c1	95.4%
CC12CC[C@@H]3[C@]4(C)COC(c5cn[nH]c5-c5ccc(Br)cc5)O[C@@H]4CC[C@@]3(C)[C@@H]1CC(C1=CCOC1=O)O2 (stereo not given in full)	35.4%
O=C(Cn1c2c(sc1=O)[C@H]1[C@@H](O)[C@@H](O)[C@H](O)[C@@H]1CS2)N1CCOCC1	106%
Nc1cc2ccccc2c(=O)n1NC(=O)c1ccc(I)cc1	100%

Compound	growth
Nc1nnc(-c2c[nH]c3ccc(Br)cc23)c(-c2c[nH]c3ncc(Br)cc23)n1	27.7%
C/C(=N\Nc1ccc(S(N)(=O)=O)cc1)c1ccc(N=Nc2c(Nc3ccccc3)[nH][nH]c2=O)cc1	8.87% (active)
COc1ccc(/C=C/c2nc3ccccc3c(=O)n2CC(=O)Nc2ccc(OC)cc2)cc1	50.8%
CC1(C)CC[C@]2(C(=O)O)CC[C@]3(C)C(=CCC4[C@@]5(C)C[C@@H](O)[C@@H]6OC(c7ccccc7Br)OC[C@@]6(C)C5CC[C@]43C)C2C1 (stereo not given in full)	4.53% (active)
Cc1cc2nc3c([nH]c2cc1C)c1ccc(=O)cc1n3CCN(C)C	2.91% (active)
COc1ccc(C(=O)/C=C/c2cccc(Cl)c2)cc1S(N)(=O)=O	3.05% (active)
CC(=O)Nc1ccc(-n2cnc3ccc(-c4ccc(O)cc4)cc32)cc1	38.7%
O=C(O)c1ccc(-c2ccc(/C=N/NC(=O)c3[nH]c4ccc(Br)cc4c3-c3ccccc3)s2)cc1	0.163% (active)
CN(C)CCn1c2ccccc2c2nc3ccc([N+](=O)[O-])cc3nc21	4.86% (active)
CC(C)CCNC(=O)N/C(N)=N/c1nc2ccccc2s1	66.5%
O=C(NN1C(=O)/C(=C/C=C/c2ccc([N+](=O)[O-])o2)SC1=S)c1ccccc1O	-55.7% (active)
C=C1CCC2C3(C)COC(c4ccccc4)OC3CCC2(C)C1CC(Sc1ccccc1)C1=CCOC1=O (stereo not given)	84.6%
O=C(NNc1nc2cc(F)ccc2n2c(CN3CC4CNCC4C3)ccc12)c1ccncn1 (stereo not given)	5.26% (active)
Cn1cc(-c2cc3nc(-c4c[nH]c5ccc(Cl)cc45)cc(N)n3n2)c2ccccc21	-5.5% (active)
CCN(CC)C(=O)N/C(N)=N/c1nc2ccccc2s1	67%
COc1cc(C2CC(c3ccc(S(=O)(=O)NCCNc4nc(Nc5ccc(F)cc5)nc(N(C)C)n4)cc3)=Nc3c(N)nc(N)nc3N2)cc(OC)c1OC (stereo not given)	84.5%
CN(C)c1nc(NCCNS(=O)(=O)c2ccc(C(=O)/C=C/c3ccc(F)cc3)cc2)nc(Nc2ccc(F)cc2)n1	-75.2% (active)
CC(=O)Nc1cccc(Nc2nc(N[C@H]3CCCc4ccccc43)c3ccccc3n2)c1	104%
Cc1ccc(C(=O)CSc2nc3ccc(C)cc3c(=O)n2-c2ccc(F)cc2)cc1	32.7%
CC(C)c1ccc2c(N)c(C(=O)Nc3cccc(C(F)(F)F)c3)sc2n1	67.7%
